# Measurements reported in the supplement of paper PMC11417369.
# Whole data set: some 25,000 sequences, median “ln(normalized median fluorescence intensity)” near 6.7, cut for the highest 2% near 10. This is one part of a sample in which the highest values are shown more often than they occur.
# Test system: PfHDP1 homeodomain (GST-tagged)
# Experiment: gcPBM binding intensity (ln(normalized median fluorescence intensity)); higher = stronger DNA binding
# Outline: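 DNA-binding domains from P. falciparum, fused to GST and produced in E. coli, were put on an Agilent 4 × 180k double-stranded probe array for 1 h in 1× PBS holding 1% milk, 0.2 mg/ml BSA, 0.5% salmon testes DNA and 0.03% Triton X-100. Probes were primer-extended, 36 bp long and drawn from intergenic genomic regions, with negative controls included. After Alexa488 anti-GST antibody detection and a 488 nm scan, binding intensity was set as the highest Masliner-normalised natural-log median intensity across replicate spots of either probe orientation.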
row,Sequence,gcPBM binding intensity (ln)
1,CTCATAGTTGGGTGCACACAAAAAATTAAAAAAATA [CACACA_site3032],10.3
2,TATATATATATATATGTGCACATATTTATATGTTTT,10.3
3,CTCTTCTATATATAAGCATGCATTCATAATAATTTA [TGCATGCA_site679],7.04
4,ACATGTCAAACATTTGCACACAAAAAAATAAAAATT [CACACA_site691],10.2
5,TACACCCATAGACACACACACACGCATAAAAAAAAA [CACACA_site8428],6.85
6,ATATTTATACTATACACACCCAATTTAAAAAAAAAT [CACACA_site1163],7.11
7,TATATATTGATATGCACACCTATGTATTGATGTATA [CACACA_site1073],10
8,TTTTGTTATAAATAATGTACATATTTATTTAAAATT [XGTACX_site6610],6.25
9,ATTTTTTTTTTTTTTTTTTTTGCACCATAAAATAAT [CACACA_negctrl_site1324],10.1
10,ATATATATATATTGCACACATATAAATATATATATT [CACACA_site807],10.6
11,AAGAAAAAGACTTCATGAAAAAGAATTTTTTTAATT [TGCATGCA_negctrl_site473],5.86
12,GTTGCACAATGTTACACACACAATATATATCGTTAA [CACACA_site1275],9.41
13,TTGTTCGATATATGCACACAGTTTTGTTATTTTTCC [CACACA_site4972],9.91
14,TTCTTTTTCCAATTTGCACACCACAAAATTATATAT [CACACA_site2909],10.6
15,ATAACATGAACATATGTTACACAAACATACATACAT [XGTACX_negctrl_site365],6.77
16,AAAAAAGAATTGTGCACACACAAAAAATGTTCATAA [CACACA_site1103],10.3
17,GTTAACAAATAATGCACACAAATGGATAAAATTATA [CACACA_site3725],9.97
18,ATATAGAATATATTAACATGCAATAAGTAAAGGGGG [TGCATGCA_site1022],7.05
19,TAATATTATTATTTTACACACTTTTTTCCTTTTATC [CACACA_site2457],6.61
20,TTTTTATTGTTGCTATATTTATAACAATTTATCATA [GTGCAC_negctrl_site75],6.6

row,Sequence,gcPBM binding intensity (ln)
1,ATATTCTAAATAAAGGGTACACAAAAATAATTAAAG [XGTACX_site5529],6.9
2,TTTTTTTTTTTTTATTGTACTTATTTTTTTATGTTT [XGTACX_site7725],5.96
3,TTTTAAATATGCCATACACACTACTCTATAATAAAT [CACACA_site6987],6.56
4,ATATATATATTTATAGTGCATTTATATTAAAATATC [GTGCAC_site9818],8.5
5,TCTTTTAACACATGTGATATTATTTAATAACAATAA [CACACA_negctrl_site339],6.51
6,CATATAAATATTTGTGCACACAATTATTAATAATTA [CACACA_site3884],11.2
7,TTTCTAATTTATATCACACACATATATTTATAGTAA [CACACA_site6280],6.53
8,ATATTTATATATTGCACACAAAAAAAAAAAAAAATC [CACACA_site1629],10.4
9,TTTTCTGTATATTGTGTGCACACAATTAACAAAAAA [GTGCAC_site9817],10.6
10,TATTCTTACACGTTTGCACACTAAAATATATATATA [CACACA_site435],9.97
11,TGTTAATAAAGGTGTACACAAAATAAAAAAAATTAT [CACACA_site4288],7.2
12,TCAAAAAAAAAAAAAAAAAAAAAAAAAAAAAAAAAA [CACACA_negctrl_site1753],5.92
13,ACCCTCATATTATAGACACACACAAAAAAAATAAAA [CACACA_site7941],6.66
14,GCATCATTTATTTGCACACCTATTATATACTTTTTA [CACACA_site2098],10.7
15,CATACATACATACATACACACACATATATATATATA [CACACA_site8593],9.27
16,GTACTCTTCTCCAGACTGCACTATACGACTCGTACA [GTGCAC_site9770],7.35
17,TAATATTCAATTATACGTACACATATATATATATAT [XGTACX_site4245],9.22
18,TCATATGTATAAATTAGTACATATTTAATGGATATA [XGTACX_site3298],6.26
19,ATATATATATAAAGTTGTACATTTTTTATTTTTTCA [XGTACX_site7847],8.52
20,TTGTTCTAATATATTGCACACGTAAAAATATAGGTA [CACACA_site8195],10.1

row,Sequence,gcPBM binding intensity (ln)
1,AATCATATTAGTATGGTGCAACATATATAAATATAT,11
2,AAAATATAATATAATGCACACATAAAACAAAAAAAA [CACACA_site8989],9.76
3,TTTTTTTTTTATGAAAGTACATATGAAAAATACGAA [XGTACX_site3451],6.53
4,AACATGCAAACATGCACACAGAAAAAAAAAATATAT [CACACA_site1565],9.37
5,ATGCATACACTTATATGTACACATTTACATATTATT [XGTACX_site2841],6.93
6,AATCGAAATCGTGCACGGACACATGCAGTAGCCGAG [XGTACX_site6001],10.2
7,ATAATATTTTCTTCTTATTGAATGCTTTAAATTTAC [CACACA_negctrl_site1273],6.46
8,CGCGAACATACATACACACACATATATATATCTGTA [CACACA_site4277],6.98
9,ATAATGTATATTATTGCACACATATATAAAATTATG [CACACA_site8280],10.5
10,AAAAGAAGATAATACAGTACAGAATAATATAAAATA [XGTACX_site5962],6.51
11,GTACGTTACATAAATGTGCACATATTATATGCGAAG,10.7
12,TTTTTTTTTTTTTTGGTGCGATCTTTTAAATGATCC,6.48
13,ATATATTTATATATTGCACACAAAAAAAAAAAAAAA [CACACA_site8468],10.5
14,AAATAATAAAAAAAATGTACACGTAAATATTATATT [XGTACX_site8125],6.99
15,TATATATTCATAAAGTGTACATGTTTATATATATAT [XGTACX_site7585],8.53
16,TTTTAATTTATTTATGCACACATATATAATTACACA [CACACA_site8126],10.1
17,CACACCATATAATATATATATATGTATATATTTATA [CACACA_negctrl_site397],6.58
18,TGTGCATAATTTTGTGCACACCACGCTAATAATTTT [CACACA_site2915],11.5
